# Experimental data taken from publication PMC7819943, “Rice protein-binding microarrays: a tool to detect cis-acting elements near promoter regions in rice”.
# The full ranking holds about 68,000 sequences; the median of “fluorescence intensity (a.u.)” is about 9,100, and the highest 2% start at about 16,000. This is one part of a sample in which the highest values are shown more often than they occur.
# Biological target: OsWRKY34 (Oryza sativa, UniProt Q0JBA9 1-250)
# Assay: protein-binding microarray (RPBM); PBS, 2% BSA, 51.3 ng/ul salmon testes DNA, 50 uM zinc acetate, 200 nM TF, 25 C, 1 h; high values mean tight binding
# Conditions: protein: recombinant; tags: N-terminal polyhistidine and DsRed monomer fusion (pET32a); label: CyDye5-dUTP incorporated in the synthesized complementary strand; 3' TTTTT single-stranded linker to array surface; dsDNA, one strand shown
# Outline: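 Transcription factors were each fused at the N-terminus to a polyhistidine tag plus DsRed and expressed in E. coli BL21-CodonPlus before Ni–NTA purification. Binding to a double-stranded custom Agilent array was carried out with 200 nM protein at 25 °C for 1 h in PBS, 2% BSA, salmon testes DNA and 50 µM zinc acetate. The binding signal is per-feature fluorescence intensity, in arbitrary units, on an Axon 4000B scanner.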
# Sequence of OsWRKY34 (Q0JBA9 entry or part of it): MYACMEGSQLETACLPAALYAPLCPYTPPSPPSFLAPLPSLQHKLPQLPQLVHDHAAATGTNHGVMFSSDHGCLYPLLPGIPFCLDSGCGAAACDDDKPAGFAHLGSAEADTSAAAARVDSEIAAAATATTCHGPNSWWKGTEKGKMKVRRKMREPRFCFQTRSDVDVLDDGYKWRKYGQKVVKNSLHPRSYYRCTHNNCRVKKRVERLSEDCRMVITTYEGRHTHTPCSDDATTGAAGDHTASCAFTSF
row,Sequence,binding signal
1,GCGGGGTGCGAGTGGATGGGTGGGCGTAGCGCGTGTCGTGCGGAGTCACCTAGTGCAG,10400 fluorescence intensity (a.u.)
2,TAACGCCGTTTACCTTTTAACAAACGTTTTACCTTTCGTTCGGAGTCACCTAGTGCAG,10400 fluorescence intensity (a.u.)
3,ACTAGTGAAGTGTTGCCCGTTGGGTTTGGTGGAGTTTGAACGGAGTCACCTAGTGCAG,8200 fluorescence intensity (a.u.)
4,TTTGACGCTGTTGACTTTTTTTAACATGTTTGACTGTTCGCGGAGTCACCTAGTGCAG,32700 fluorescence intensity (a.u.)
5,TTGCTTGTCTGTTTGTTTTATTTATTTATGACGTCATTATCGGAGTCACCTAGTGCAG,12600 fluorescence intensity (a.u.)
6,ACGCACCAACCGTCCCTCTTTCGCTCACACTCTTCCTTCCCGGAGTCACCTAGTGCAG,9700 fluorescence intensity (a.u.)
7,TCTTTTTGTTTGACTTTTTTAAAACCACAGGTCACCCTTACGGAGTCACCTAGTGCAG,14800 fluorescence intensity (a.u.)
8,GTTGTTGACTTTTTAAAATTTGTTTGACCATTCATCTTATCGGAGTCACCTAGTGCAG,23100 fluorescence intensity (a.u.)
9,CTCTCTCTTCTTCTTCGTGTTGTTGTTTCTCTCTCTGTCTCGGAGTCACCTAGTGCAG,11700 fluorescence intensity (a.u.)
10,ACAATTAACACACGTAAACACTATCTGCTATTGTAAAAAACGGAGTCACCTAGTGCAG,8460 fluorescence intensity (a.u.)
11,ACTGTGGTTATCTTGCTATCTCTCCTACTCGCTCTGTCAACGGAGTCACCTAGTGCAG,16500 fluorescence intensity (a.u.)
12,CCTCCGTTTCTAAATATTTAACGCCATTGACTTTTTAGCACGGAGTCACCTAGTGCAG,9160 fluorescence intensity (a.u.)
13,GTGGAGGCGCGGTGGGGTGGGGAAGGAGTGTGTTTCGTGTCGGAGTCACCTAGTGCAG,15500 fluorescence intensity (a.u.)
14,AATTCGTACTTTTTCCTTTGTGTTTTGTCTATCTTAAATTCGGAGTCACCTAGTGCAG,14300 fluorescence intensity (a.u.)
15,CTTAGGGTCGGGAAGGGGAGAGGCGGTGGCGGGCGGCTGACGGAGTCACCTAGTGCAG,13400 fluorescence intensity (a.u.)
16,CCTGGTTGGTTTGGCTCGCACGTGGCGCGTCGTCCTACGCCGGAGTCACCTAGTGCAG,9870 fluorescence intensity (a.u.)
17,TTCAGTTTTCACTTCATTATTTTGCCGTTTCTCTTTGACCCGGAGTCACCTAGTGCAG,12300 fluorescence intensity (a.u.)
18,TCCGTTTTTGTGGTTTTCGATGGATTCCGTCGTCGCCGACCGGAGTCACCTAGTGCAG,9660 fluorescence intensity (a.u.)
19,TGTTTGACACCGTTGACTTTTTAGTCGTGTTTGACCATTCCGGAGTCACCTAGTGCAG,24400 fluorescence intensity (a.u.)
20,TGCTTAGTTGCCCTACAACCTTTTTACAGGCTATATTTATCGGAGTCACCTAGTGCAG,8110 fluorescence intensity (a.u.)
21,CCATTGTTAGGGTTAAGTCTTATTTCACCACATCGTTTTTCGGAGTCACCTAGTGCAG,8740 fluorescence intensity (a.u.)

row,Sequence,binding signal
1,GGCCGGTAGGGGTAGAACGGTCATTTCGTGCGCGGGGAGGCGGAGTCACCTAGTGCAG,9810 fluorescence intensity (a.u.)
2,CCCTTGACAGCACAGAGGCAACAGCAAAACACACTCTCATCGGAGTCACCTAGTGCAG,8580 fluorescence intensity (a.u.)
3,ACGGCGAGACGGTTTGCGGCGGCGGCGGTGGGGTTGGGATCGGAGTCACCTAGTGCAG,10600 fluorescence intensity (a.u.)
4,TTATCAAATTCCGATCAAATCATTCCTCGTCGGCGTCCATCGGAGTCACCTAGTGCAG,8880 fluorescence intensity (a.u.)
5,TTCGGGCATACGCCACCCCGCCTTGTCATCCACCGCGCCCCGGAGTCACCTAGTGCAG,8470 fluorescence intensity (a.u.)
6,AATATTCGACGCCGTTCACTTTTTTAAATATGTTTGACCACGGAGTCACCTAGTGCAG,9820 fluorescence intensity (a.u.)
7,GACTTACTTTATTGTCTACAGTACTTTAAGCACAACTTTTCGGAGTCACCTAGTGCAG,8360 fluorescence intensity (a.u.)
8,TGCGGGTTGTTTTGATTGACAATTTAGTGTTGGTGTTGTTCGGAGTCACCTAGTGCAG,9980 fluorescence intensity (a.u.)
9,GGAGGAGGAGGAGGGAGAGGGTGGTGTAGTGGGAGCGGCCCGGAGTCACCTAGTGCAG,8170 fluorescence intensity (a.u.)
10,GAGCTCCTGTTGGTCGGGGACGTTTCGCGTTGGTTCCTCTCGGAGTCACCTAGTGCAG,12000 fluorescence intensity (a.u.)
11,GTGGGTTGGGGTCGGCGAGGGATCCGGGCGGCGGGGTATGCGGAGTCACCTAGTGCAG,14000 fluorescence intensity (a.u.)
12,AGGTGAGGTGGAGGAGGAGGAGGAGGAGGAGATCGGGATGCGGAGTCACCTAGTGCAG,8790 fluorescence intensity (a.u.)
13,AAAACATGGTACAAATGCATACGCTCACACATGCACACTCCGGAGTCACCTAGTGCAG,8300 fluorescence intensity (a.u.)
14,TCGAACTATGTTTCTGGAGTTGTTTGTGTTAAAGTCCCAACGGAGTCACCTAGTGCAG,8860 fluorescence intensity (a.u.)
15,AGGTAATCATATTGTTGTTATTCGTGGATGGGGTGGGCTCCGGAGTCACCTAGTGCAG,16400 fluorescence intensity (a.u.)
16,GCATATAATTAGTTTACCATGGCTTTAATCAATCATATGCCGGAGTCACCTAGTGCAG,29300 fluorescence intensity (a.u.)
17,AACATCTGCCTGCTCACTAAAATGATCTACCGGCTTTTTTCGGAGTCACCTAGTGCAG,8620 fluorescence intensity (a.u.)
18,TGGGAGGGTTTCTGATCATCAGCTGTCCTCTTTACCGGCACGGAGTCACCTAGTGCAG,11300 fluorescence intensity (a.u.)
19,ATCATTCCTAACTGCCTGGTCGTACTTCTCTGTATTTTGTCGGAGTCACCTAGTGCAG,17500 fluorescence intensity (a.u.)
20,AATTTATAACCGTGACCTGCTGCCATATGCTAACCGTTTACGGAGTCACCTAGTGCAG,8260 fluorescence intensity (a.u.)
21,AGAGGTTTGGGGTTGGTTCATCTCGCGGGCTTGGGCGGCGCGGAGTCACCTAGTGCAG,14400 fluorescence intensity (a.u.)

row,Sequence,binding signal
1,ACTATCTTAGCCATTCCAACGCCGTCTTTCCTCGGTCCTCCGGAGTCACCTAGTGCAG,12500 fluorescence intensity (a.u.)
2,GCAACTGCACATGTGCTTATTTAGTTTCTGCATTGGTCAACGGAGTCACCTAGTGCAG,12200 fluorescence intensity (a.u.)
3,TGTTTATCTATTTTGTGTTGGTATTATTATTTCTTGTATACGGAGTCACCTAGTGCAG,8850 fluorescence intensity (a.u.)
4,TTCTTTGGATTTGATTGGTGCCGCCTTTTTTCGCTATTGACGGAGTCACCTAGTGCAG,15600 fluorescence intensity (a.u.)
5,CGTCTCTAAATACTTGACGCCGTTGACTTTTTTAAATATGCGGAGTCACCTAGTGCAG,26900 fluorescence intensity (a.u.)
6,GACCCCTCCGACCGCTACGCCAACCACAACACCGTCTTCTCGGAGTCACCTAGTGCAG,9430 fluorescence intensity (a.u.)
7,ACGACGACGACGACGACGCAACCCCGCGGCGCGCGCCGGCCGGAGTCACCTAGTGCAG,8430 fluorescence intensity (a.u.)
8,ATAGTACGAATGGTTAGCCCAAAAGTCAGTGTCTTCATTCCGGAGTCACCTAGTGCAG,10300 fluorescence intensity (a.u.)
9,AAGAGGGCGCGGGTGGCGGGGATGGGCGAGGGGAAGGCGGCGGAGTCACCTAGTGCAG,17700 fluorescence intensity (a.u.)
10,ACGTTAGTTAAAAAGTCAACGGCGTCATCCATTAAAATACCGGAGTCACCTAGTGCAG,8900 fluorescence intensity (a.u.)
11,GGAGGGTCTGTTTTCTTGTGTGCGAGCCTTGCTAGTTGCTCGGAGTCACCTAGTGCAG,16500 fluorescence intensity (a.u.)
12,TTTTCTCACCACTCTCTCTTTCGTGTTCTCTCTCTCTTGTCGGAGTCACCTAGTGCAG,12500 fluorescence intensity (a.u.)
13,TATTCACGGCTGCACTTATTTTGGGACGGAGGTAGTATTTCGGAGTCACCTAGTGCAG,8070 fluorescence intensity (a.u.)
14,GCACATGTTTGACCATTCATCTTATAAGAAAAAACTTTTGCGGAGTCACCTAGTGCAG,8090 fluorescence intensity (a.u.)
15,CACTTCACCTTTTTTGCAAGATGCTACTACTAATTACTAACGGAGTCACCTAGTGCAG,10400 fluorescence intensity (a.u.)
16,ATCTCCCGCGGTTTCGATTTGGGTTTATTTGGGCGGTGGGCGGAGTCACCTAGTGCAG,18800 fluorescence intensity (a.u.)
17,GTCGGGGAGGTCGGGGTCAGGGAGGTCGGGGCCGGTGATGCGGAGTCACCTAGTGCAG,18900 fluorescence intensity (a.u.)
18,CGTTTTATTTTTGGTTGTTTTTCTGTTTGGGTTTTGATTTCGGAGTCACCTAGTGCAG,11300 fluorescence intensity (a.u.)
19,AGAGACTGGTGATGGACTTTACTCTTTTCTTCTCCAACACCGGAGTCACCTAGTGCAG,8330 fluorescence intensity (a.u.)
20,TTGGGGTTGGCGGGAATTAGGGTTTCGTTGGTGGGGTTTTCGGAGTCACCTAGTGCAG,25900 fluorescence intensity (a.u.)
21,ACTCCAGCATGATCCACAACACCACTCACCTCATGATTTTCGGAGTCACCTAGTGCAG,8770 fluorescence intensity (a.u.)

row,Sequence,binding signal
1,TATTTTATCTCACTGGCTATTTCCTATGATTATTTATTTCCGGAGTCACCTAGTGCAG,11400 fluorescence intensity (a.u.)
2,CACATGTCATTGTCACACACACGCGCGCCCCATTGGACATCGGAGTCACCTAGTGCAG,9860 fluorescence intensity (a.u.)
3,GCACACGCTTCATGTTGACATTTTATCGAATCGTGTTCTGCGGAGTCACCTAGTGCAG,8350 fluorescence intensity (a.u.)
4,CTTATTTCTTTTCCAGTTAGGCATATATTATCTGTTTTCTCGGAGTCACCTAGTGCAG,8700 fluorescence intensity (a.u.)
5,ATTTAAAATAGTTTGACTTTGACCAAAGTCAAAACATCTTCGGAGTCACCTAGTGCAG,13500 fluorescence intensity (a.u.)
6,ATAAGACGAACGGTCAAATATGTGCTAAAAAGTCAACGGTCGGAGTCACCTAGTGCAG,16400 fluorescence intensity (a.u.)
7,TACTCCGTACAAATTTTCTTCTGGATCCCACCTCTGCTCTCGGAGTCACCTAGTGCAG,9050 fluorescence intensity (a.u.)
8,ACATGGGAATTTTGGTGGGATGGGGATGGGGAATTGACCTCGGAGTCACCTAGTGCAG,14100 fluorescence intensity (a.u.)
9,GAAGGAGAAGGAGAGGGGAGGGGCTGACGGGTGGGGTCCACGGAGTCACCTAGTGCAG,14000 fluorescence intensity (a.u.)
10,CCTTGTCTGTACTCTCTCTACTTTCCACCTCTATCCGCCTCGGAGTCACCTAGTGCAG,9420 fluorescence intensity (a.u.)
11,GATGGTGTGTGTGTGTGGCTGTGTGCACCTAAGAATTTCTCGGAGTCACCTAGTGCAG,10400 fluorescence intensity (a.u.)
12,GCGGTGCAGGGCGGTGGCGGCGGCGGGTGGGGCGGTGGCGCGGAGTCACCTAGTGCAG,20900 fluorescence intensity (a.u.)
13,CGTCTTAGTTACCCTTCTACTCCTATCGCTCGATCGCCTCCGGAGTCACCTAGTGCAG,8380 fluorescence intensity (a.u.)
14,CTGGGGTTGGCCTGGGCTGATATATGTTTGGCGCTCAAAACGGAGTCACCTAGTGCAG,11100 fluorescence intensity (a.u.)
15,CTTTTTATCTCAAATTTGAAAACTTTCAACTTGGATTTGACGGAGTCACCTAGTGCAG,8520 fluorescence intensity (a.u.)
16,CACGCACCCTCTTTCCCGTGCTTCGTGTGCCCTTCGATCGCGGAGTCACCTAGTGCAG,9430 fluorescence intensity (a.u.)
17,CCACACCACCGTCCCCTCGCTGCCTGCCTCCACCTCACCTCGGAGTCACCTAGTGCAG,8950 fluorescence intensity (a.u.)
18,CATGTTGTTCTGTTTGATGTTGCCCACTACGGTCTTTAGTCGGAGTCACCTAGTGCAG,10900 fluorescence intensity (a.u.)
19,ACATAACACCACTTGATACTATTTCTCTTAATTAATTACTCGGAGTCACCTAGTGCAG,9670 fluorescence intensity (a.u.)
20,AGGAGTGTCTGGTTGGTTTCCGGGGTGTGTTGGGTGACTCCGGAGTCACCTAGTGCAG,29500 fluorescence intensity (a.u.)
21,AGTTTCAGAACTCACCTCTTTATTAATACATTTAGTTGTTCGGAGTCACCTAGTGCAG,8850 fluorescence intensity (a.u.)
